# This is one part of a sample in which hits are shown more often than they occur.
# Shiga inhibitor – blocks Shiga toxin action in Vero cells. Vero cells, Shiga toxin protein synthesis inhibition reporter. inhibition, % at 38.7 µM. 9.2% of 290,000 active. AID 2315; in the data active = inhibition mostly above about 28%, no sharp cut-off; inactive = mostly below about 43%
# Vaccinia Venus – inhibitors of vaccinia virus (Venus reporter) | Vaccinia virus Venus reporter expression, fluorescence | AID 720580 | 0.46% of 330,000 active | Potency, µM (highest dose often 36.5 µM), hits mostly inhibitors; calls by dose curve; tested in A549 cells; note: nearly all actives have a fitted effect of over 30% in size
# LASV entry inh – blocks Lassa virus binding to or entry into cells | Lassa virus pseudotype entry inhibition, cell reporter | Potency, µM (titrated, usually from 37.9 µM), actives largely listed as inhibitors | 1.2% of 300,000 active; calls by dose curve; tested in HEK293 cells; note: nearly all actives have a fitted effect of over 50% in size
# Vaccinia mCherry – vaccinia inhibition (mCherry reporter) | Vaccinia virus mCherry reporter infection, fluorescence | 0.63% of 310,000 active | Potency, µM (highest dose often 36.5 µM), actives largely listed as inhibitors; calls by dose curve; tested in A549 cells; note: nearly all actives have a fitted effect of over 35% in size
# CHX counter – counter-screen hit for Shiga toxin inhibitors, cycloheximide. cell reporter, cycloheximide protein synthesis inhibition counterscreen. max response, %. 12% of 300,000 active; in the data active = max response mostly above about 13%, no sharp cut-off; inactive = mostly below about 14%; note: read at 38.3 µM for the half of the compounds with a filed dose
# Marburg entry inh – blocks Marburg virus binding to or entry into cells; Marburg virus pseudotyped entry inhibition, cell reporter; Potency, µM (series often up to 37.8 µM), most hits filed as inhibitors; 1.8% of 300,000 active; calls by dose curve; tested in HEK293 cells
# A number is an active result; 0 = inactive; ? = inconclusive; - = no result given; + = active, no number; ! = repeats disagree.
SMILES,Shiga inhibitor,Vaccinia Venus,LASV entry inh,Vaccinia mCherry,CHX counter,Marburg entry inh
COc1ccc(CCC(=O)NC2CC(=O)N(c3ccc(F)cc3)C2)cc1 (centres undefined),-,0,0,0,-,-
COc1ccc(NC(=O)c2cc(-c3cc(C)cc(C)c3O)n[nH]2)cc1Cl,0,-,0,-,0,?
CN(CC(=O)NC(=O)NCc1ccccc1)Cc1cccc(Cl)c1Cl,0,?,?,14.1µM,0,0
O=C1CCCC/C1=N\Nc1ccc(OCc2ccccc2)cc1,55.5,0,0,0,21.5,0
Cc1ccc(SC(C)c2nc(-c3ccncc3)no2)cc1 (centres undefined),0,0,0,0,0,0
Cc1ccc(C(=O)NCC(=O)Nc2cc(C)ccn2)cc1,-,0,0,0,-,?
S=C(NCCc1ccccc1)Nc1ccc(N2CCCCC2)cc1,0,-,-,-,20,-
COc1cc(CN2CCOc3ccc(CN4CCC(O)(c5cccnc5)CC4)cc3C2)ccc1F,-,0,-,0,-,-
Cc1nn(-c2ccccc2)c(/N=C/c2ccccc2O)c1-c1ccccc1,+,0,?,0,79.8,?
CC(NCc1cccc(OCc2ccccc2)c1)C(O)c1ccccc1 (centres undefined),0,-,-,-,0,-
Cc1ccc(NC(=O)C(=O)NCC(c2ccc3c(c2)OCO3)N2CCOCC2)cc1C (centres undefined),-,0,?,0,-,-
COc1ccc(-n2nnc3c(=O)n(Cc4cc(C)ccc4C)cnc32)cc1,0,0,1.16µM,0,0,0
Cc1ccc(NC(=O)C(=O)NCC2CCCO2)cc1C (centres undefined),100,0,-,0,31,-
S=C(NCc1cccnc1)Nc1ccc(Cl)c(Cl)c1,0,?,0,0,0,0
CCOC(=O)N1CCC(c2cc(=O)n3[nH]c(-c4ccccc4)cc3n2)CC1,0,0,-,0,0,-
CC(C)COc1ccc(C(=O)Nc2ccc(NC(=O)c3ccco3)cc2)cc1,0,0,0,0,0,?
COc1cc(C)nc(N2CCCC(C(=O)NC3CCC(C)CC3)C2)n1 (centres undefined),0,0,0,0,32,0
Cc1nc(Nc2ccc(S(N)(=O)=O)cc2)sc1C(=O)Nc1ccccc1,0,0,?,0,0,0
O=c1c2ccccc2cnn1CCOc1cccc(Br)c1,120,0,?,0,51,?
COC(=O)c1sc(NC(=O)COc2ccccc2C)nc1C,0,0,0,0,21.4,0
C=CCOc1cccc(C2C(C(=O)c3ccco3)=C(O)C(=O)N2Cc2ccncc2)c1 (centres undefined),40,0,0,0,29,0
COc1ccc(C(=O)Nc2cc(-c3ccc(C)cc3)no2)cc1,0,-,-,-,0,-
CCN(CC)S(=O)(=O)c1ccc(N=Nc2c(C)[nH]n(C(N)=S)c2=O)cc1,73,0,0,0,40,?
C/C(=N/NC(=O)c1ccncc1)c1ccc(NC(=O)c2ccc(Cl)cc2Cl)cc1,0,0,0,0,62.5,?
CC(=O)c1ccc(NC(=S)NNC(=O)NC2CCCCC2)cc1,0,0,0,0,20.5,?
SMILES,Shiga inhibitor,Vaccinia Venus,LASV entry inh,Vaccinia mCherry,CHX counter,Marburg entry inh
O=C(Nc1ccccc1C(F)(F)F)C1CCN(S(=O)(=O)Cc2ccccc2)CC1,-,0,0,0,-,0
Cc1cccc(-n2ncc3c(NCCCO)ncnc32)c1,0,0,-,0,38,-
Cc1nc2c(=O)n(-c3ccc(F)c(Cl)c3)nc(C)c2s1,0,0,0,0,0,0
CCC1=NN(C(=O)Cc2ccc([N+](=O)[O-])cc2)C(O)(c2ccncc2)C1 (centres undefined),0,0,0,0,0,0
CCC(=O)Nc1ccc(NCc2ccc(-c3ccccc3)cc2)cc1,0,0,0,0,0,0
Cc1ccc(NC(=O)c2cc(N(C)C)ccc2[P+](=O)O)cc1,105,0,0,0,84,?
O=S(=O)(c1ccc(-c2csc(Nc3ccc(F)cc3)n2)cc1)N1CCCC1,0,?,?,0,0,?
Cc1cc(NC(=O)NC(=O)c2ccccc2F)no1,77.3,0,0,0,31.6,?
Cc1ccc(-n2nc(C(=O)Nc3ccc(C)c(F)c3)c3c4ccccc4n(C)c3c2=O)cc1,-,0,0,0,-,0
CCOP(=O)(OCC)/C(C#N)=C/c1c[nH]c2ccccc12,0,0,-,0,0,-
COc1cccc(NC(=O)CN(C)C(=O)c2ccc(COc3ccccc3)cc2)c1,-,0,0,0,-,0
COc1cc2c(cc1OC)CN(C(=O)COc1ccccc1C#N)CC2,0,0,0,0,22,0
Cc1ccccc1-n1cc(CNC(=O)CN2Cc3ccccc3OC(C)C2)cn1 (centres undefined),-,0,-,0,-,-
O=C1NC(=S)S/C1=C\c1cc(Cl)cc(Cl)c1O,-,0,0,0,-,0
Cc1csc(NC(=O)NCC2CCCC(CNC(=O)Nc3nc(C)cs3)C2)n1 (centres undefined),43,0,0,0,30,?
CC(CN1CCCC1)OC(=O)c1ccc(Cl)cc1 (centres undefined),0,-,-,-,0,-
O=C1COc2ccc3ccccc3c21,0,0,0,0,16,?
COc1cc(CN2CCc3nnc(C(NS(C)(=O)=O)C(C)C)n3CC2)ccc1F (centres undefined),-,0,-,0,-,-
CCOC(=O)Cc1csc(NC(=O)Nc2ccc(Cl)cc2)n1,0,0,?,0,0,?
COc1ccc(OCc2cc(C(=O)NCC(C)(C)N3CCOCC3)no2)c(Cl)c1,36,0,0,0,0,0
COc1ccc(O[C@H]2C=C[C@@H](c3ccccc3)O[C@H]2COC(=O)CCC(C)=NO[C@@H]2O[C@H](COC(C)=O)[C@@H](OC(C)=O)[C@H](OC(C)=O)[C@@H]2OC(C)=O)cc1,-,-,-,-,-,0
CCOC(=O)c1c(NC(=S)Nc2ccc(OCC)cc2)sc2c1CCN(C)C2,0,0,0,0,18.4,?
Cc1nc(Nc2ccccc2)sc1C(=O)c1ccc(F)cc1,143,0,?,0,67,0
Cc1ccc(C(=O)CSc2nnc(-c3ccco3)o2)o1,56,10µM,?,?,40,0
CC(=O)c1cccc(NC(=O)COc2ccccc2C(=O)Nc2ccccc2)c1,-,0,-,0,-,-
SMILES,Shiga inhibitor,Vaccinia Venus,LASV entry inh,Vaccinia mCherry,CHX counter,Marburg entry inh
O=C(NC1CCCC1)C(c1ccncc1)N(Cc1ccccc1)C(=O)c1ccc(-c2ccccc2)[nH]1 (centres undefined),0,0,?,0,13,?
Cc1ccc(/C=C(\C#N)c2nc3ccccc3[nH]2)s1,53,0,0,0,49,0
CC(CCN1CCCCc2nc(C)c(C)cc21)=NO[C@@H](C)c1cn([C@H](CO)Cc2ccccc2)nn1,-,-,-,-,-,0
Cc1c(C(=O)N/N=C/c2ccc(-c3ccccc3[N+](=O)[O-])o2)sc(N)c1C#N,0,0,0,0,18,0
C/C(=N/NC(=O)c1ccc(C)s1)c1cccnc1,71.2,-,-,-,34.1,-
O=C(Nc1ccc2c(c1)OCO2)N1CCCC1,55.4,-,-,-,0,-
COc1ccc(C(=O)NNC(=S)NC(=O)c2ccco2)cc1,0,-,0,-,0,0
COc1cc(OC)cc(C(=O)NC(=S)NNC(=O)Cc2cccs2)c1,0,0,0,0,0,?
Oc1ccc(Cl)cc1C1=NNC(c2cccs2)C1 (centres undefined),141,0,-,?,43,-
Clc1ccc(-n2cccc2CN2CCOc3ccc(CN4CCOCC4)cc3C2)nc1,-,0,-,0,-,-
